Measured values: ChEMBL document CHEMBL1201862, “PubChem BioAssay data set” (2004)
Out of some 400,000 compounds screened, about 1,900 (0.47%) were called active. Not shown: some 14% with an inconclusive outcome. The rule behind the calls is not given here. This excerpt belongs to a sample that is enriched for actives.

The molecules below were run against Ataxin-2 (Homo sapiens) (UniProt Q99700) (assay: qHTS for Inhibitors of ATXN expression.).
Sequence of Ataxin-2 (Homo sapiens) (Q99700 whole entry): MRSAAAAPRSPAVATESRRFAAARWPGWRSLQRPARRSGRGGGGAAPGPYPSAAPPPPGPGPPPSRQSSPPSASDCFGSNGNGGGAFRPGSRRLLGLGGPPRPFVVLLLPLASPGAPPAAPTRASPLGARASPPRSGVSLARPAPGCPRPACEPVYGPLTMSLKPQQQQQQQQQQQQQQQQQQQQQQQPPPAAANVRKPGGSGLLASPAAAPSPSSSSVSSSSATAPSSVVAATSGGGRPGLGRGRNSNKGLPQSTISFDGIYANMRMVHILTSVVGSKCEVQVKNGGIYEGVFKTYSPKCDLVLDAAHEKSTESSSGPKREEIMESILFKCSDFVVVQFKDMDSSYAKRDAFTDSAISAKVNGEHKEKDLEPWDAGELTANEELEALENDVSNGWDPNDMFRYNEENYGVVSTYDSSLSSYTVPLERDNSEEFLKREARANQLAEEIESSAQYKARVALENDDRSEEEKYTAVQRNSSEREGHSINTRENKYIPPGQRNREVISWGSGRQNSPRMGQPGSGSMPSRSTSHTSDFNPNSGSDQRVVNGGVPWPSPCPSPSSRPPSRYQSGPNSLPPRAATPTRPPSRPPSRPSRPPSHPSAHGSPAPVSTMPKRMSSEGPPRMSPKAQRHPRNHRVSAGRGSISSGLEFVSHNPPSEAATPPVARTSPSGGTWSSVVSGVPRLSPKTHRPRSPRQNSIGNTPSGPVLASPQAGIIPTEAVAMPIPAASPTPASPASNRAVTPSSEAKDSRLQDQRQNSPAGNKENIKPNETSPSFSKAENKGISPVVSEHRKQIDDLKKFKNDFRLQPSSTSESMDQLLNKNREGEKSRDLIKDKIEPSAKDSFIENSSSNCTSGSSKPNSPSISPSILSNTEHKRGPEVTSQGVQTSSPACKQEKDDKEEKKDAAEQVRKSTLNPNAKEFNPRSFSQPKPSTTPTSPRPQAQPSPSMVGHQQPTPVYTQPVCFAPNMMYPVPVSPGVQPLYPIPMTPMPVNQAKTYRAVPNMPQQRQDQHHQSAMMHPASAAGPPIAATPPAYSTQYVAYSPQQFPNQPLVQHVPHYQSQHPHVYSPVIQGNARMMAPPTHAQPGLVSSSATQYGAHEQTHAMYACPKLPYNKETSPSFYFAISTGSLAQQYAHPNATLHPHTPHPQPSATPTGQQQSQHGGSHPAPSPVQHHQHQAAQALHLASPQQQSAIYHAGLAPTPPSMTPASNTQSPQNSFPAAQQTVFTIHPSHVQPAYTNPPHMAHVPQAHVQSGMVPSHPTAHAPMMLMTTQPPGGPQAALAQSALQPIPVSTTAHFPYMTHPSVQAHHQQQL
Type: functional
For `O=C(NN1C(=O)C2C3C=CC(C4CC34)C2C1=O)c1cccc(Br)c1` (configuration not stated), the Potency was “inactive”. `C=C1C(=O)O[C@@H]2C[C@@H](C)[C@H]3C=CC(=O)[C@]3(O)C[C@@H]12` was tested, and the Potency was 22.4 µM (active). In the case of `CCOC(=O)[C@]12Cc3cc(OC)ccc3[C@H]1N(CCC(=O)OC)C(=O)c1cc(OC)ccc12`, the Potency is reported as 28.2 µM (active). With `Clc1ccc(C(Cn2ccnc2)OCc2csc3c(Cl)cccc23)c(Cl)c1` (configuration not stated) the Potency was 28.2 µM (active). With `CC[C@@H](O)C[C@H]1CCC[C@@]2(C[C@@H]3OC(=O)/C=C/[C@@](C)(O)[C@@H](O)[C@H](C)[C@@H](O)[C@H](OC4CCC(N(C)C)C(C)O4)[C@@H](O)[C@](C)(O)CCCCC/C=C/[C@@H]4CC(C)(C)O[C@@]4(O)C[C@H](O2)[C@H]3C)O1` (some centres not stated) the Potency was 2.99 µM (active). For `CC[C@@]1(O)C(=O)OCc2c1cc1n(c2=O)Cc2cc3c(NC(=O)CN)cccc3nc2-1`, the Potency was “inactive”. `N#CC1=C(N)Oc2c(c(=O)oc3ccccc23)C1c1ccc([N+](=O)[O-])o1` (configuration not stated) was tested, and the Potency was “inactive”. `COCCNC(=O)c1c(NC(=O)c2ccc(Br)o2)n(Cc2ccccc2)c2nc3ccccc3nc12` was tested, and the Potency was “inactive”. In the case of `Nc1c(C(=O)NCC2CCCO2)c2nc3ccccc3nc2n1Cc1ccco1` (configuration not stated), the Potency is reported as “inactive”. With `COCCCn1c(N)c(C(=O)NCCC(C)C)c2nc3ccccc3nc21` the Potency was “inactive”. In the case of `O=c1[nH]c2ccccc2n1C1CCN(CCCC(c2ccc(F)cc2)c2ccc(F)cc2)CC1`, the Potency is reported as 31.6 µM (active). With `N=C(N)N/N=C/c1ccc(N2CCOCC2)cc1` the Potency was “inactive”. In the case of `Oc1nc2ccccc2n1C1CCN(C(CCc2ccccc2)c2nnnn2C2CCCCC2)CC1` (configuration not stated), the Potency is reported as 39.8 µM (active). In the case of `Cc1cccc(C)c1-n1nnnc1C(c1ccnc2ccccc12)N1CCC2(CC1)C(=O)NCN2c1ccccc1` (configuration not stated), the Potency is reported as 39.8 µM (active). `N#Cc1cccc(NC(=O)CSc2nc3c(cc2C#N)N2CCC3CC2)c1` was tested, and the Potency was “inactive”. `CCCCCCCCN1C(=O)[C@H](CC(=O)NCCc2ccccc2OC)C[C@@]2(C(=O)OC)CCCCC=C12` was tested, and the Potency was 25.1 µM (active). `Cc1ccc(OCCOc2cccc(C=C3C(=O)NC(=O)NC3=O)c2)cc1` was tested, and the Potency was “inactive”. In the case of `O=C1NC(=S)N(c2ccc(F)cc2)C(=O)/C1=C\c1ccoc1`, the Potency is reported as “inactive”. For `COc1ccc(C[C@@H]2NC[C@H](O)[C@@H]2OC(C)=O)cc1`, the Potency was 0.0891 µM (active). With `CC(C)c1ccc(N2C(=O)NC(=O)/C(=C/C=C/c3ccco3)C2=O)cc1` the Potency was 39.8 µM (active). For `O=c1ccc2cc(O[C@@H]3O[C@@H](CO)[C@H](O)[C@@H](O)[C@@H]3O)c(O)cc2o1`, the Potency was “inactive”. With `COc1ccc(C(c2nnnn2-c2ccc(OC)cc2)N2CCC3(CC2)C(=O)NCN3c2ccccc2)cc1` (configuration not stated) the Potency was 35.5 µM (active). For `Oc1nc2ccccc2n1C1CCN(C(c2ccccc2)c2nnnn2-c2ccc3c(c2)OCCO3)CC1` (configuration not stated), the Potency was 14.1 µM (active). For `C[C@@]12CC[C@H](O)C[C@@H]1CC[C@H]1[C@H]2CC[C@@]2(C)[C@@H](C3=CC(=O)OC3)CC[C@]12O`, the Potency was 0.708 µM (active). With `CCN1C(=O)C(=CNNC(=O)c2ccncc2)C(=O)N(CC)C1=S` the Potency was “inactive”. For `COc1ccc(S(=O)(=O)Nc2ccccc2OC)cc1NN=C1C(=O)NC(=S)NC1=O`, the Potency was 39.8 µM (active). With `COCCCNC(=O)c1c(NC(=O)c2ccccc2Cl)n(Cc2ccccc2)c2nc3ccccc3nc12` the Potency was “inactive”. In the case of `CC[C@@H]1CN2CCc3cc(OC)c(OC)cc3[C@H]2C[C@@H]1C[C@H]1NCCc2cc(OC)c(OC)cc21`, the Potency is reported as 0.316 µM (active). For `COc1cccc(C(c2nnnn2C(C)(C)C)N2CCC3(CC2)C(=O)NCN3c2ccccc2)c1OC` (configuration not stated), the Potency was 39.8 µM (active). In the case of `Cc1cc(=O)oc2cc3c(cc12)CCCN3`, the Potency is reported as “inactive”. In the case of `N=C(N)N/N=C/c1ccc(N(c2ccccc2)c2ccccc2)cc1`, the Potency is reported as “inactive”. With `ClCCN(CCCl)c1ccc(-n2cnc3c(Cl)ncnc32)cc1` the Potency was 35.5 µM (active). In the case of `CC(C)(C)n1nnnc1C(c1cccc2ccccc12)N1CCC2(CC1)C(=O)NCN2c1ccccc1` (configuration not stated), the Potency is reported as 39.8 µM (active). For `O=C1NC(=O)N(CCc2ccccc2)C(=O)/C1=C\NN1CCOCC1`, the Potency was “inactive”. For `C[C@@H]1O[C@H](O[C@H]2C[C@@H](O)[C@@]3(CO)[C@H]4[C@@H](O)C[C@]5(C)[C@@H](C6=CC(=O)OC6)CC[C@]5(O)[C@H]4CC[C@]3(O)C2)[C@@H](O)[C@H](O)[C@@H]1O`, the Potency was 0.0891 µM (active). `Oc1nc2ccccc2n1C1CCN(C(c2cc3ccccc3o2)c2nnnn2Cc2ccccc2)CC1` (configuration not stated) was tested, and the Potency was 10 µM (active). `CN(Cc1ccc(OC(F)F)cc1)Cc1nc(O)c2cc(Br)cc(Br)c2n1` was tested, and the Potency was “inactive”. In the case of `COc1ccc(OC)c(CN2CCN(C(=O)Cc3ccccc3)CC2)c1`, the Potency is reported as “inactive”. For `Fc1ccc(CNCCc2ccc3c(c2)OCO3)cc1`, the Potency was “inactive”. For `CCC(C(=O)Nc1ccc(Cl)cc1)N1CCCC1=O` (configuration not stated), the Potency was “inactive”. For `CCC(Nc1ccccc1N)=C1C(=O)NC(=O)NC1=O`, the Potency was “inactive”. `NP(=O)(Oc1ccc(Cl)cc1)Oc1ccc(Cl)cc1` was tested, and the Potency was “inactive”. With `COc1ccc(Br)cc1CNCCc1cccc(Cl)c1` the Potency was “inactive”. With `CCOc1c(Cl)cc(CNCCc2c[nH]c3ccccc23)cc1OC` the Potency was 20 µM (active). `Cc1ccc(N2C(=O)/C(=C/NCc3ccccn3)C(=O)NC2=S)cc1` was tested, and the Potency was “inactive”. `CC[C@H](C)/C=C(C)/C=C/C1=CC2=C(Cl)C(=O)[C@](C)(OC(C)=O)C(=O)C2=CO1` was tested, and the Potency was 28.2 µM (active). `COc1ccc(OCC(=O)N2CCN(C/C=C/c3ccccc3)CC2)cc1` was tested, and the Potency was “inactive”. For `CCC1(C)OC(c2ccccc2)=C/C(=C/C=C2C(=O)NC(=O)NC2=O)O1` (configuration not stated), the Potency was “inactive”. In the case of `O=c1c2ccccc2nc(/C=C/c2ccc(O)cc2)n1-c1ccc(O)cc1`, the Potency is reported as “inactive”. With `O=C(c1cccn2c(=O)c3cc(Cl)ccc3nc12)N1CCC2(CC1)OCCO2` the Potency was “inactive”. In the case of `CCC1(O)C(=O)OCc2c1cc1n(c2=O)Cc2cc3cc(O)ccc3nc2-1` (configuration not stated), the Potency is reported as “inactive”. `CC[n+]1c(/C=C/C=C/c2ccc(N(C)C)cc2)sc2ccccc21` was tested, and the Potency was 5.32 µM (active). For `Ic1ccccc1CNC1C2CCN(CC2)C1C(c1ccccc1)c1ccccc1` (configuration not stated), the Potency was 15.8 µM (active). In the case of `C[C@@H]1O[C@H](O[C@@H]2CC[C@@]3(C=O)[C@H]4CC[C@@]5(C)[C@@H](C6=CC(=O)OC6)CC[C@@]5(O)[C@@H]4CC[C@]3(O)C2)C[C@H](O)[C@@H]1O`, the Potency is reported as 3.55 µM (active). For `C=CCNC(=O)c1c(N)n(Cc2ccco2)c2nc3ccccc3nc12`, the Potency was “inactive”. With `COCCCn1c(N)c(C(=O)OC(C)COC)c2nc3ccccc3nc21` (configuration not stated) the Potency was “inactive”. For `CC(C)CCNC(=O)c1c(N)n(CC2CCCO2)c2nc3ccccc3nc12` (configuration not stated), the Potency was “inactive”.
